This is a sample that favours compounds with a hit; in the whole collection about 12% have one here.
AMA1-RON2 inh: disrupts binding of P. falciparum AMA1 to RON2. AlphaScreen AMA1-biotinylated RON2 peptide binding. Potency, µM (doses to about 58.2 µM), for inactives: top-dose activity change, negative = inhibition, most hits filed as inhibitors. hit rate 0.2% among 360,000. AID 720542;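 note: 0% = vehicle wells and -100% = peptide control; nearly all actives have a fitted effect of over 45% in size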
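AMA1 (3D7) with his tag at 25 nM final met compounds first, then biotinylated RON2 peptide at 25 nM; detection used donor plus acceptor beads, 10 µg/mL apiece, read by AlphaScreen after 30 min at room temperature.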
Pf growth 48h: P. falciparum growth inhibition at 48 hours (one generation); AID 504832; hit rate 5.9% among 310,000; P. falciparum luciferase growth in erythrocytes, 48 h; Potency, µM (highest dose often 28.7 µM), inactives show at the top dose activity change, negative = inhibition, most hits filed as inhibitors; note: % is set by controls: 0 for no effect and ±100 for the full control effect
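First compound was added to culture medium, then infected red cells at 0.1% parasitemia and 2% hematocrit (final). After incubation at 37 C under 5% CO2, luciferase detection reagent was dispensed and light output recorded.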
SARS PLpro yeast: SARS-CoV PLP inhibition in yeast; S. cerevisiae expressing SARS-CoV PLpro, growth rescue; Potency, µM (highest dose often 32.9 µM), inactives show top-dose activity, positive = growth rescue, usual class: activators; hit rate 0.19% among 330,000; calls by dose curve; note: 0% is about no effect; nearly all actives have a fitted effect of over 55% in size
NS1 inh: inhibitors of influenza NS1 protein function | Potency, µM (doses to about 46.1 µM), inactives show at the top dose activity, positive = more growth | hit rate 0.4% among 270,000 | AID 2326; calls by dose curve; note: actives are rising curves; nearly all actives have a fitted effect of over 50% in size
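In this qHTS, NS1 from influenza A is expressed in budding yeast, where it slows growth. Cells are switched from glucose to 2% galactose medium (pH 6.0, -URA), treated with compound, and growth recovery is read at OD600.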
Pf growth 96h: inhibits malaria parasite growth, 96 h; Potency, µM (doses to about 28.7 µM), without a hit: at the top dose activity change, negative = inhibition, actives largely listed as inhibitors; hit rate 6.9% among 320,000; P. falciparum luciferase reporter growth, 96 h; note: % is set by controls: 0 for no effect and ±100 for the full control effect
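Erythrocytes infected with luciferase-expressing P. falciparum were dispensed at 2% hematocrit and 0.05% parasitemia (final), then incubated with compounds 96 hours at 37 C in 5% CO2. Luminescence after detection reagent addition reported growth.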
HCV inhibitor: inhibitors of hepatitis C virus infection. Huh7.5.1 HCVcc-Cre infection, luciferase reporter, 44 h. Potency, µM (titrated, usually from 41.8 µM), for inactives: at the highest dose activity change, negative = inhibition, most hits filed as inhibitors. hit rate 3.4% among 340,000; note: % is set by controls: 0 for no effect and ±100 for the full control effect
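Whole-lifecycle infectious HCVcc-Cre system; cells 1,000/well, compound then virus (~0.5 moi) added 4 h after plating, 44 h culture. Luciferase read 15 sec following 15 min substrate incubation, room temp.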
* = called active by the depositor; ? = inconclusive; . = no result shown; [ ] = another dose, or the depositor's remark. Unless noted, calls come from the whole dose curve; as a rule, active = well fitted curve in the direction sought with a large enough effect; inconclusive = small, poorly fitted or top-dose-only effect, or another doubt; inactive = no such curve, though single readings can be large; an effect the other way counts as inactive or inconclusive. Potency is the fitted concentration of half-maximal effect.

SMILES	AMA1-RON2 inh	Pf growth 48h	SARS PLpro yeast	NS1 inh	Pf growth 96h	HCV inhibitor
O=C(COC(=O)C1CCCCC1C(=O)N1CCc2ccccc21)NCc1ccco1 (configuration not stated)	-10%	12µM*	0%	2%	-33%	-7%
C[C@H](NC(=O)[C@@H]1CSC2c3ccccc3C(=O)N21)C(=O)NCc1c(F)cccc1Cl (some centres not stated)	4%	?	0%	-7%	12µM*	-12%
Nc1c(C(=O)Nc2ccccc2)sc2nc(-c3ccco3)ccc12	-7%	16%	-2%	4%	15%	11µM*
C/C(=N/NC(=O)CN1CCN(S(=O)(=O)c2ccc(C)cc2)CC1)c1ccco1	110%	10%	0%	-2%	-11%	1%
COc1ccc(N2CCN(C3CCCN(Cc4ccc(F)cc4Cl)C3)CC2)cc1 (configuration not stated)	12%	?	0%	-17%	?	?
COc1cc(OC)cc(C(=O)N[C@H](C(=O)Nc2cc(F)ccc2C)C(C)C)c1	8%	?	0%	5%	-29%	-6%
Cc1c(NC(=O)C(C)OC(=O)COc2ccc(C#N)cc2)c(=O)n(-c2ccccc2)n1C (configuration not stated)	-1%	11%	-2%	.	20%	-4%
CNC(=S)N1CCc2cc(OC)c(OC)cc2C1COc1ccc(F)cc1 (configuration not stated)	-9%	?	0%	.	-39%	-7%
CS(=O)(=O)c1nc(-c2ccccc2)cc(-c2ccccc2)c1C#N	0%	?	4%	9%	1.7µM*	28µM*
CCCNC(=O)c1onc(CSc2ccc(Cl)cc2)c1C(=O)NC(C)C	28%	12µM*	3%	.	4.7µM*	?
Cc1ccc2cc3cc(C(=O)NCc4ccc5c(c4)OCO5)oc3nc2c1	-6%	0%	1%	9%	3.7µM*	-11%
NC(=O)C1CCN(C(=O)CCC(=O)N2CCOc3ccc(Cl)cc32)CC1	-3%	11%	2%	9%	?	17%
COc1ccc(CCNC(=O)c2cc(-c3ccccc3)c(N3CCOCC3)s2)c(OC)c1OC	-11%	?	-7%	29%	?	10µM*
CC(Oc1ccc(F)cc1)C(=O)Nc1ccccc1N1CCCCC1 (configuration not stated)	6%	?	-4%	-9%	12µM*	.
CCOC(=O)c1cc2sc(C)cc2n1C(C)C(=O)OCC (configuration not stated)	0%	24%	-16%	-46%	0.83µM*	-1%
CC(=O)N1CCc2c(sc(NC(=O)C3CCN(S(=O)(=O)c4cccs4)CC3)c2C(N)=O)C1	-8%	12µM*	4%	.	?	8%
O=C(Nc1ccncc1)Nc1ccc(Cl)cc1	7%	5.2µM*	-3%	-17%	28%	8%
CCOc1cccc2sc(=NC(=O)CCS(=O)(=O)c3ccccc3)n(CC)c12	7%	?	?	-3%	?	11µM*
O=C(O)CCCCCCCCCCCc1ccccc1	21%	27%	-1%	-10%	32%	-72%
C/C(=C\c1cccc(Cl)c1Cl)C(=O)c1c(C)cc(C)[nH]c1=O	0%	0%	0%	0%	19µM*	-9%
CN1CCN(c2ncnc3c2ncn3[C@H]2CN(Cc3ccc(C(=O)O)cc3)C[C@@H](CO)O2)CC1	3%	.	.	.	.	.
CCc1ccc(N(C(=O)c2csnn2)C(C(=O)NC(C)(C)CC)c2cccnc2)cc1 (configuration not stated)	20%	-21%	-3%	.	?	12%
O=S(=O)(CC(CN1CCCCC1)N1CCCCC1)c1ccccc1 (configuration not stated)	-2%	-80%	15%	6%	?	?
CN1CCN(c2nc3c(c(=O)[nH]c(=O)n3C)n2CCCSc2nnnn2-c2ccccc2)CC1	-7%	?	0%	.	9.3µM*	11%
CCCCCOc1ccc(C(=O)CCC(=O)Nc2ccc(NC(C)=O)cc2)cc1	-2%	56%	-2%	1%	37%	6%
SMILES	AMA1-RON2 inh	Pf growth 48h	SARS PLpro yeast	NS1 inh	Pf growth 96h	HCV inhibitor
COc1ccc2cc(/C(C)=N/NC(=S)Nc3cc(S(=O)(=O)N4CCOCC4)ccc3N3CCOCC3)ccc2c1	.	1.5µM*	1%	14%	?	.
COc1ccc(NC(=O)N2CCC(n3cnc4ccccc43)CC2)cc1	9%	?	-1%	0%	-10%	-1%
CCOC(=O)c1c(NC(=S)NCc2ccccc2)sc2c1CCN(C(=O)OCC)C2	48%	12µM*	0%	6%	5.9µM*	?
O=C(CCNC(=O)c1ccc(Br)cc1)NCCCN1CCCC1=O	-1%	-6%	2%[6.58 µM]	.	19%	13%
Cc1ccc(N(CC(=O)NCc2ccccn2)S(=O)(=O)c2ccccc2)cc1C	-1%	-12%	-8%	8%	14%	9%
O=C(C1=C[C@@H](c2ccccc2)C[C@@H](OCCCCO)O1)N1CCN(Cc2ccc3c(c2)OCO3)CC1	-8%	?	0%	-2%	?	-8%
N#CCCN(C(=O)CN1CCN(S(=O)(=O)c2ccc(Cl)s2)CC1)c1ccc(F)cc1	0%	.	2%	.	.	-5%
COc1ccc(C(=O)c2c(C(F)(F)F)oc3c2C(=O)c2ccccc2C3=O)cc1	?	0.1µM*	-42%	8%	.	1.6µM*
Cc1ccc(NC(=O)C2CCCN(S(=O)(=O)c3c(C)noc3C)C2)c(Br)c1 (configuration not stated)	0%	-4%	3%	11%	5.9µM*	?
COc1cc(CNCCc2ccccc2)cc(Cl)c1OCc1ccccc1	-9%	8.3µM*	-2%	.	150%	?
COc1ccccc1C(c1nnnn1C(C)(C)C)N1CCN(C(=O)c2ccco2)CC1 (configuration not stated)	-6%	4.7µM*	3%	1%	?	9%
Cn1cc(C=CC(=O)O)c2nccnc21	-3%	.	.	.	.	.
Cc1ccc(CNCC(O)c2ccccc2)s1 (configuration not stated)	17%	12µM*	3%	4%	123%	22%
CCOC(=O)c1c(C)[nH]c(C)c1C(=O)COC(=O)c1nc2nccc(C)n2n1	-2%	-20%	1%	.	18%	0%
COc1cccc(NCc2ccc([N+](=O)[O-])s2)c1	-12%	-27%	-3%	28%	0.33µM*	0%

High-throughput results as filed in PubChem BioAssay.
